This is part of a sample that, as a whole, favours compounds with a hit. Of some 83,000 tested, about 20% had one in any assay.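 Percent growth is the endpoint: 0 to 100 indicates growth inhibition (40 means 60% inhibition), 0 means no net growth, and negative values indicate cell death.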 Unmarked numbers belong to inactive results. Active and inactive are the calls of the source. Rule for the calls: active = growth percent below 10; inactive = the rest.

The source of these data is PubChem BioAssay (NCI).

Common to all, as to assay: NCI-60 one-dose screen, 48 h (100 = growth as untreated, 0 = no growth, -100 = all killed)
Holding throughout (conditions): 10 µM unless noted

Assay [1] deals with SK-MEL-2 melanoma.
Assay [2] deals with EKVX NSCLC.
The test system of assay [3] is UO-31 renal.
Assay [4] concerns TK-10 renal.
Assay [5] deals with ACHN renal.
Assay [6] concerns CAKI-1 renal.
For assay [7], the system named is A498 renal.
For assay [8], the system named is CCRF-CEM leukemia.
For assay [9], the system named is MOLT-4 leukemia.
Assay [10] has as its system SN12C renal.

Regarding `CC(C)CSc1nc(NCCc2c[nH]c3ccccc23)c(C#N)c(-c2ccccc2)n1`, the growth in assay [1] is 75.6%; in assay [2] it was 39.7%; in assay [3], 72.2%; in assay [4] it was 110%; in [5] it was 69.3%; in [6], 50.8%. The growth in [7] is 67.9%; in [8] it was 30.2%; in assay [9] it was 30.7%.

Regarding `CCS(=O)(=O)N1CCCC(C(=O)Nc2nc3ccc(NC(=O)c4ccc(F)c(OC)c4F)cc3s2)C1` (configuration not stated), the growth in assay [1] was 61.1%; in assay [2] it was 46.8%; in assay [10] it was 83.7%; in assay [4], 83.8%; in assay [5], 63.5%; in assay [6], 57.6%. Further, the results for the growth in [7], in assay [8] and in assay [9] were 87.9%, 29.5% and 9.19% (active), respectively.

With `N#Cc1ccc(/C=N/NC(=O)c2[nH]c3ccc(Br)cc3c2-c2ccccc2)o1`, the growth is 22.9% in [1]; 12.9% in assay [2]; 24.8% in [3]; 27.8% in [4]; 8.88% (active) in [5]; 26.9% in assay [6]. In addition, the growth is 78.1% in assay [7], -3.51% (active) in [8] and 1.36% (active) in [9].

`Cn1cc(-c2cc3nc(-c4c[nH]c5ccc(Cl)cc45)cc(N)n3n2)c2ccccc21`: the growth is -89.8% (active) in assay [1]; -88.6% (active) in assay [2]; -65.9% (active) in [10]; -92.1% (active) in assay [4]; -100% (active) in [5]; -94.6% (active) in assay [6]. In addition, the growth in assay [7] was -62.7% (active); in assay [8] it was -21.5% (active); in assay [9] it was -36.1% (active).

Turning to `O=C(NN1C(=O)/C(=C/C=C/c2ccc([N+](=O)[O-])o2)SC1=S)c1ccc(Cl)cc1`, the growth was -90.8% (active) in assay [1]; -97.4% (active) in [2]; -98.6% (active) in assay [10]; -99% (active) in assay [4]; -100% (active) in [5]; -100% (active) in assay [6]. The growth was -93.7% (active) in [7], -14.7% (active) in assay [8] and 2.15% (active) in assay [9].

Regarding `Cc1ccc(S(=O)(=O)c2nc(S(=O)(=O)c3ccc(C)cc3)c(N3CCC(O)CC3)s2)cc1`, the growth is 66.6% in assay [1]; 63.1% in assay [2]; 74% in assay [10]; 129% in assay [4]; 97.8% in [5]; 69.2% in assay [6]. Further, the growth in assay [7] was 86.1%; in [8] it was 23.8%; in [9], 38%.

For the molecule `O=C(NN1C(=O)/C(=C/C=C/c2ccc([N+](=O)[O-])o2)SC1=S)c1ccccc1O`, the growth was -86.9% (active) in [1]; -94.1% (active) in assay [2]; -98.2% (active) in assay [10]; -87.6% (active) in assay [4]; -100% (active) in [5]; -100% (active) in assay [6]. Besides, the growth in assay [7] was -61.2% (active); in [8], 5.02% (active); in assay [9], 6.95% (active).

For the molecule `COc1cc2c(c(OC)c1OC)C(=O)CC(c1cccc(NC(=O)c3cccc(NC(=O)[C@H](C)NC(=O)OC(C)(C)C)c3)c1)O2` (some centres not stated), the growth in [1] was 50.9%; in assay [2] it was 93.3%; in assay [10], 59.9%; in [4] it was 101%; in assay [5] it was 41.5%; in assay [7] it was 104%. In addition, the growth in assay [8] is 31.2%; in assay [9] it was 36.5%.

Take `COc1ccc(NC(=O)Nc2ccc(OCc3ccc(F)cc3)cc2)cc1`: the growth in assay [1] was 96.8%; in assay [2] it was 74.2%; in [10], 55.7%; in assay [4], 82.4%; in assay [5], 42.2%; in [6], 66.6%. Also, the growth in assay [7] is 80.3%; in assay [8] it was 83.7%; in assay [9], 94.8%.

Regarding `Cc1cc(C)cc(C(=O)Nc2cccc(-c3cn(-c4ccc(S(N)(=O)=O)cc4)nn3)c2)c1`, the growth is 12.8% in [1]; 55.7% in assay [2]; 32.6% in [10]; -9.72% (active) in [4]; 22.5% in assay [5]; 59.7% in assay [6]. The results for the growth in assay [7] and in [9] were -13.4% (active) and 25.3%, respectively.

Turning to `O=c1c2ccccc2nc(-c2ccccc2)n1/N=C/c1ccc2ccccc2c1`, the growth in [1] is 116%; in assay [2] it was 80.3%; in assay [10], 52.5%; in [4] it was 72.9%; in assay [5] it was 42.5%; in assay [6], 48.5%. Further, the growth in assay [7] is 94.6%; in assay [8], 51.9%; in assay [9] it was 19.5%.

Turning to `CN(C)c1ccnc(CNCCSC2(c3ccccc3)c3ccccc3C=Cc3ccccc32)c1`, the growth is -46.6% (active) in assay [1]; -24.3% (active) in assay [2]; 13.5% in [3]; 0.124% (active) in [4]; 12.8% in [5]; 3.63% (active) in assay [6]. Moreover, the growth in [7] is -38.8% (active); in assay [8], -2.57% (active); in assay [9], 7.41% (active).

On to `CCOC(=O)C1=C(N)N(c2ccccc2)C2=C(C(=O)CC(C)(C)C2)C1c1cccc(Cl)c1Cl` (configuration not stated), for which the growth in assay [1] is 86.5%; in assay [2], 57.5%; in assay [10], 63%; in assay [4], 95.2%; in [5] it was 57.9%; in assay [6], 47.4%. The values for the growth in assay [7], in [8] and in assay [9] were 128%, 54.8% and 39.5%, respectively.

For `Cc1ccc(-c2nnc3ccc(N/N=C/c4ccccc4)nn23)cc1`, the growth in assay [1] was 102%; in assay [2] it was 76.9%; in assay [10], 101%; in assay [4] it was 104%; in assay [5] it was 95.4%; in [7] it was 105%. In addition, the growth in assay [8] was 88.8%.
